Test results: PubChem BioAssay (NCATS)
Inconclusive results are not listed. Entries that show only a call come without a potency. Values without a mark were called inactive. Calls of active or inactive are those of the source. Calls come from the whole dose curve; as a rule, active = well fitted cell-killing curve with a large enough effect; inconclusive = small, poorly fitted or top-dose-only effect, or effect the other way; inactive = no such curve, though single readings can be large or run the other way.

Legend:
[1] = Viability qHTS for spleen associated tyrosine kinase inhibitor (SYKi) naive MV4-11 cells (AID 1963823); note: nearly all actives have a fitted effect of over 40% in size
Method in brief: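 Viability of MV4-11 AML cells lacking prior SYK inhibitor exposure is scored by CellTiter-Glo luminescence following 72 hr compound incubation at 37 C, 5% CO2, seeded at 500 cells per well.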

[2] = Viability qHTS for spleen associated tyrosine kinase inhibitor (SYKi) drug resistant MV4-11 cells (AID 1963824); note: nearly all actives have a fitted effect of over 35% in size
Method in brief: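 SYK inhibitor-resistant MV4-11 AML cells, 500 per well, added to predispensed compounds and incubated 72 hr at 37 C, 5% CO2. Viability measured by CellTiter-Glo luminescence after 10 min at room temperature.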
Potency is the fitted concentration of half-maximal effect.

SMILES | Potency [1] | Potency [2] | viability (% of control) [1] | viability, % of control [2]
O=C1NC(Cc2ccccc2)C(=O)N2CCCC12 (centres undefined) | inactive | inactive | – | –
CC(C)c1cc2c(c(O)c1O)[C@@]13CCCC(C)(C)C1[C@@H](O)[C@@H]2OC3=O (some centres undefined) | 4.53 µM (active) | 10.1 µM (active) | – | –
CNC(=O)COC(=O)NCCC1CCN(c2cccc(C)n2)CC1 | inactive | inactive | – | –
COc1ccc(CNC(=O)c2cc(-c3cncc(C)c3)ncc2-c2nccs2)nc1OC | inactive | inactive | – | –
CC1COC2(OC3CC4C5CC(O[C@@H]6O[C@H](C)[C@@H](O[C@@H]7O[C@@H](C)[C@H](O)[C@@H](O)[C@H]7O)[C@H](O)[C@H]6O)C6CC(O)CCC6(C)C5CCC4(C)C3C2C)C(O)C1 (some centres undefined) | inactive | inactive | – | –
CCC(NC(=O)CC(NC(=O)C(CO)NC(=O)C(CC)NC(=O)c1ccc[nH]1)c1ccccc1)C(=O)O (centres undefined) | inactive | inactive | – | –
C=C1CCC(OC(C)=O)C2(C)CC3(O)OC(=O)C(C)=C3CC12 (centres undefined) | inactive | inactive | – | –
COc1c2c(c(C)c3c1C(=O)OC3)OC1(C)CC(O)C3(O)C(C)(C)OC(=O)CCC3(C)C1C2 (centres undefined) | inactive | inactive | – | –
C[C@]1(OC(=O)/C=C/c2ccccc2)C[C@@H](O)[C@]2(O)C=CO[C@@H](O[C@@H]3O[C@H](CO)[C@@H](O)[C@H](O)[C@H]3O)[C@@H]21 | inactive | inactive | – | –
CC(=O)NCCCCn1c2c(c3ccccc31)C(=O)NCC2 | inactive | inactive | – | –
CC1=CC(=O)OC(C)(CC(C)(O)C(=O)O)C1 (centres undefined) | inactive | inactive | – | –
CC(=O)N(O)CCCCCN1C(=O)CCC1=O | inactive | inactive | – | –
COC(=O)c1c(CC=C(C)C)c(OC2OC(CO)C(O)C(O)C2O)c2ccccc2c1OC1OC(CO)C(O)C(O)C1O (centres undefined) | inactive | inactive | – | –
O=C(NCCO)c1cccc(-c2cc(Nc3ccc(OC(F)(F)F)cc3)ncn2)c1 | 6.51 µM (active) | 5.8 µM (active) | – | –
C=CC(=O)Nc1ccc(CN2C(=O)N(c3cc(OC)cc(OC)c3)Cc3cnc(Nc4ccc(N5CCN(C)CC5)cc4)nc32)cc1 | 1.16 µM (active) | 1.3 µM (active) | – | –
C[C@@H]1O[C@@H](O[C@H]2[C@H](OC(=O)[C@]34CCC(C)(C)C[C@H]3C3=CCC5[C@@]6(C)CC[C@H](O[C@@H]7O[C@H](CO[C@@H]8OC[C@H](O)[C@H](O)[C@H]8O)[C@@H](O)[C@H](O)[C@H]7O)C(C)(C)C6CC[C@@]5(C)[C@]3(C)C[C@H]4O)OC[C@@H](O)[C@@H]2O)[C@H](O)[C@H](O[C@@H]2OC[C@](O)(CO)[C@H]2O)[C@H]1O[C@@H]1OC[C@H](O)[C@H](O[C@@H]2OC[C@@H](O)[C@H](O)[C@H]2O)[C@H]1O (some centres undefined) | – | – | 88.4% [at 9.25 µM] | 88.4% [at 9.25 µM]
Cc1cc(N(C)C)ccc1-c1nc2ccc(-c3nc4ccc(N5CCN(C)CC5)cc4[nH]3)cc2[nH]1 | 0.411 µM (active) | 0.184 µM (active) | – | –
OC[C@H]1O[C@@H](OCc2ccccc2)[C@H](O)[C@@H](O)[C@@H]1O | inactive | inactive | – | –
O=C1OC(/C=C/c2ccccc2)=NC/1=C\c1cccnc1 | inactive | inactive | – | –

SMILES | Potency [1] | Potency [2] | viability (% of control) [1] | viability, % of control [2]
CC(=O)C=C=C1C(C)(C)CC(O[C@@H]2O[C@H](CO)[C@@H](O)[C@H](O)[C@H]2O)CC1(C)O (some centres undefined) | inactive | inactive | – | –
CC(C)(O)C1CC=C(C(=O)OC[C@H]2O[C@@H](Oc3cc(C(=O)O)cc(O)c3O)[C@H](O)[C@@H](O)[C@@H]2O)CC1 (some centres undefined) | inactive | inactive | – | –
C[C@]12CC[C@@H]3c4ccc(O[C@@H]5O[C@H](C(=O)O)[C@@H](O)[C@H](O)[C@H]5O)cc4CC[C@H]3[C@@H]1CCC2=O | inactive | inactive | – | –
COc1cc(OC)cc(N2CCN(C(=O)Nc3nc4cc(F)ccc4nc3OC)CC2)c1 | 0.934 µM (active) | 1.05 µM (active) | – | –
C=C1CCC2C(C)(C(=O)O)CCCC2(C)C1CC/C(=C\CO)CO (centres undefined) | inactive | inactive | – | –
Cc1csc2c(N[C@@H](C)CN3CCN(S(=O)(=O)c4ccc(Cl)c(Cl)c4)CC3)ncnc12 | 0.259 µM (active) | 0.231 µM (active) | – | –
Cc1cn(-c2cc(NC(=O)c3ccc(C)c(Nc4nccc(-c5cnccn5)n4)c3)cc(C(F)(F)F)c2)cn1 | inactive | inactive | – | –
COC(=O)c1sccc1S(=O)(=O)Nc1ccc(Nc2ccccc2)cc1OC | 5.17 µM (active) | 3.26 µM (active) | – | –
CC1=C(C(=O)O[C@@H]2O[C@H](COC3OCC(O)C(O)C3O)[C@@H](O)[C@H](O)[C@H]2O)C(C)(C)CCC1 (some centres undefined) | inactive | inactive | – | –
C[C@@H]1O[C@@H](O[C@H]2[C@H](O[C@H]3[C@H](O[C@H]4CC[C@@]5(C)C(CC[C@]6(C)C5CC=C5[C@@H]7CC(C)(C)CC(=O)[C@]7(C)CC[C@]56C)[C@@]4(C)CO)O[C@H](C(=O)O)[C@@H](O)[C@@H]3O)O[C@H](CO)[C@H](O)[C@@H]2O)[C@H](O)[C@H](O)[C@H]1O (some centres undefined) | – | – | 81.7% [at 9.25 µM] | 68.7% [at 9.25 µM]
C=C(C)[C@@H](C)[C@H]1O[C@]23C[C@]4(CO2)C(CCC2[C@@]5(C)CC[C@H](O[C@@H]6OC[C@H](O)[C@H](O[C@@H]7O[C@H](CO)[C@@H](O)[C@H](O)[C@H]7O)[C@H]6O[C@@H]6O[C@@H](CO)[C@H](O)[C@H]6O)C(C)(C)C5CC[C@]24C)C3[C@@](C)(O)[C@@H]1OC(C)=O (some centres undefined) | – | – | 73.4% [at 9.25 µM] | 92.6% [at 9.25 µM]
O=C(O)Cc1nn(Cc2nc3cc(C(F)(F)F)ccc3s2)c(=O)c2nccnc12 | inactive | inactive | – | –
O=C(OCC(O)CO[C@@H]1O[C@H](C(=O)O)[C@@H](O)[C@H](O)[C@H]1O)c1ccccc1 (some centres undefined) | inactive | inactive | – | –
C=C(C=O)[C@]1(O)C[C@@]2(C)C(=CC1=O)C=C[C@H](OC(=O)/C=C/C=C/[C@H](C)CC)[C@@H]2C | 1.12 µM (active) | 0.796 µM (active) | – | –
CC1=C[C@H]2[C@@H](CC1=O)[C@H](C)C[C@H](O)[C@H]2C(C)C | inactive | inactive | – | –
COc1c(O)cc2c(c1O)C(=O)O[C@H](C)[C@H]2O | inactive | inactive | – | –
C=C(C)C(=O)O[C@H]1[C@H]2C(=C)C(=O)O[C@@H]2C[C@@H](C)[C@@H]2O[C@@H]2C(=O)[C@](C)(O)[C@@H]1OC(C)=O | 2 µM (active) | 1.59 µM (active) | – | –
CN1CCCN(C(=O)c2cccc(-c3ccc(/C=C4\C(=O)Nc5ccc(Cl)cc54)o3)c2)CC1 | 0.184 µM (active) | 0.461 µM (active) | – | –
COC(=O)C[C@H]1C(C)(C)[C@H](OC(=O)C(C)C)[C@@]2(O)C(=O)[C@]1(C)C1CC[C@]3(C)C(CC(=O)O[C@H]3c3ccoc3)[C@]13O[C@@H]32 (some centres undefined) | inactive | inactive | – | –

SMILES | Potency [1] | Potency [2] | viability (% of control) [1] | viability, % of control [2]
CCC(CCO[C@@H]1O[C@H](CO[C@H]2OC[C@](O)(CO)[C@H]2O)[C@@H](O)[C@H](O)[C@H]1O)C(C)(C)O (some centres undefined) | inactive | inactive | – | –
C=CCc1ccc(O[C@@H]2O[C@H](CO[C@@H]3O[C@H](CO)[C@@H](O)[C@H](O)[C@H]3O)[C@@H](O)[C@H](O)[C@H]2O)c(O)c1 | inactive | inactive | – | –
CC(=O)c1c(C)cc(O[C@@H]2O[C@H](CO)[C@@H](O)[C@H](O)[C@H]2O)cc1O | inactive | inactive | – | –
CC(=O)O[C@H]1[C@H](Oc2ccccc2COC(=O)C2(O)C=CCCC2=O)O[C@H](CO)[C@@H](O)[C@@H]1O (some centres undefined) | inactive | inactive | – | –
C=CC(C)(O)CC/C=C(\C)COC1O[C@H](CO)[C@@H](O)[C@H](O)[C@H]1O (some centres undefined) | inactive | inactive | – | –
COc1c(C)c(OCC(O)C(C)(C)O)cc2c1COC2=O (centres undefined) | inactive | inactive | – | –
O=C(O)/C=C/c1ccc2occc2c1O[C@@H]1O[C@H](CO)[C@@H](O)[C@H](O)[C@H]1O | inactive | inactive | – | –
O=C(/C=C/c1ccc(O)cc1)OCC1OC(O)C(OC2OC(CO)C(O)C(O)C2O)C(O)C1O (centres undefined) | inactive | inactive | – | –
CCCCC/C=C\C/C=C\CCCCCCCC(=O)NC(C)c1ccccc1 (centres undefined) | 11.9 µM (active) | 7.5 µM (active) | – | –
CC/C=C\CC1C(CC(=O)O)CCC1OC1OC(CO)C(O)C(O)C1O (centres undefined) | inactive | inactive | – | –
COC(=O)C12CCC(C)C(C)C1C1=CCC3C4(C)CCC(OC(C)=O)C(C)(C)C4CCC3(C)C1(C)CC2 (centres undefined) | inactive | inactive | – | –
CC(=O)Oc1ccc(C2(c3ccc(OC(C)=O)cc3)Oc3ccccc3NC2=O)cc1 | 5.8 µM (active) | 2.99 µM (active) | – | –
CC(C)=C[C@@H]1[C@H](CO[C@@H]2O[C@H](CO)[C@@H](O)[C@H](O)[C@H]2O)C1(C)C | 7.18 µM (active) | 4.53 µM (active) | – | –
COc1ccc(CC2C(=O)NC(C)C(=O)N(C)C3Cc4ccc(cc4)Oc4cc(ccc4OC4OC(CO)C(O)C(O)C4O)CC(C(=O)NC(C)C(=O)NC(C)C(=O)N2C)N(C)C3=O)cc1 (centres undefined) | 0.0155 µM (active) | 0.0098 µM (active) | – | –
CN(C)c1nc2c(Br)c(Br)c(Br)c(Br)c2[nH]1 | 11.6 µM (active) | 8.2 µM (active) | – | –
CC1OC(OC2C(O)C(C(=O)O)OC(OC3CCC4(C)C(CCC5(C)C4C=CC4=C6CC(C)(C)CC(O)C6(C)CCC45C)C3(C)C)C2OC2OCC(O)C(O)C2O)C(O)C(O)C1O (centres undefined) | – | – | 89.1% [at 9.25 µM] | 97.4% [at 9.25 µM]
COc1cc(OC)cc(-c2ccc3c(-c4ccc(F)cc4)[nH]nc3n2)c1 | inactive | inactive | – | –
COc1ccc(Cl)cc1[C@@]1(F)C(=O)Nc2cc(C(F)(F)F)ccc21 | 9.2 µM (active) | 6.51 µM (active) | – | –
CC(=O)O[C@H]1[C@H](C)[C@@H](O)[C@H]2[C@@H]1C=C(C(=O)O)[C@H]1C[C@@H]3[C@H]([C@H]21)[C@H]1C(=O)O[C@@H]2CC[C@@]3(C)O[C@]1(O)[C@@H]2C | inactive | inactive | – | –
